Measured values reported in ChEMBL document CHEMBL3433997, “St. Jude Leishmania screening dataset” (2016).

How the values were obtained:
Assay type in all cases: functional
[1] = biological target: Solute carrier family 2, facilitated glucose transporter member 1 (Homo sapiens) (UniProt P11166); test: ST_JUDE_LEISH: Cytotoxicity at 2uM final concentration against transgenic Leishmania Mexicana promastigotes LmGLUT1 that are glucose transport deficient and complemented with the human glucose transporter GLUT1. Activity is measured by DNA content using SYBR green in vitro
Sequence of Solute carrier family 2, facilitated glucose transporter member 1 (Homo sapiens) (P11166 whole entry): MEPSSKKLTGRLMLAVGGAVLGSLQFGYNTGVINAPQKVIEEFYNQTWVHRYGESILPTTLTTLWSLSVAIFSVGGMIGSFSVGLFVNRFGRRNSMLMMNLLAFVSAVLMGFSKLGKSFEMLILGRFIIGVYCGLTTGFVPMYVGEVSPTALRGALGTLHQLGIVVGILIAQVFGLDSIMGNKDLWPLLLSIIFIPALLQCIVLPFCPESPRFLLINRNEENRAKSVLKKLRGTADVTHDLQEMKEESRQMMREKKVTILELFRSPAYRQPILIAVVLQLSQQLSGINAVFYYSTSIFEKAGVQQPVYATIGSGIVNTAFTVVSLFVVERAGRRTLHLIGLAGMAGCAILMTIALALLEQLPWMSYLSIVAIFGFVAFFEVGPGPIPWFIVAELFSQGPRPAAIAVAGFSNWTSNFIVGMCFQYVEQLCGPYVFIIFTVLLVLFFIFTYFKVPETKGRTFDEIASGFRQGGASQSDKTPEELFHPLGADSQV

[2] = biological target: Hexose transporter 1 (Plasmodium falciparum) (UniProt O97467); test: ST_JUDE_LEISH: Cytotoxicity at 2uM final concentration against transgenic Leishmania Mexicana promastigotes LmPfHT that are glucose transport deficient and complemented with the Plasmodium falciparum hexose transporter. Activity is measured by DNA content using SYBR green in vitro
[3] = biological target: Glucose transporter (Leishmania mexicana) (UniProt O61059); test: ST_JUDE_LEISH: Cytotoxicity at 2uM final concentration against transgenic Leishmania Mexicana promastigotes LmGT2 that are glucose transport deficient and complemented with the L. Mexicana glucose transporter 2. Activity is measured by DNA content using SYBR green in vitro

| SMILES | inhibition [1] [%] | inhibition [2] [%] | inhibition [3] [%] |
| --- | --- | --- | --- |
| Cc1[nH]c(C)c(-c2ccc(-c3ccc(Cl)cc3)nc2)c(=O)c1Br | -0.04 | -0.24 | -1.28 |
| CC(C)CNCc1ccc(-c2ccccc2CNC2CCN(Cc3ccccc3)CC2)cc1 | 7.04 | 7.66 | 5.95 |
| CC1(C)N=C(N)N=C(N)N1OCc1ccc2ccccc2c1 | 8.29 | 7.22 | 6.67 |
| O=C(Nc1cccc(F)c1)NC1CCN(CCCCCNC(=O)C2CC2c2ccc(Cl)c(Cl)c2)CC1 (stereo not given) | 0.44 | -0.11 | -1.31 |
| O=C(N[C@@H](Cc1ccccc1)C(=O)NCCN1CCOCC1)c1ccc(O)c(-c2ccc(Cl)c(Cl)c2)c1 | 2.33 | 2.47 | 4.35 |
| COc1cc(CN2CCC(C(=O)Nc3ccc(-c4cccc(C)c4)cc3)CC2)ccc1O | 8.11 | 7.03 | 4.91 |
| CN(C(=O)/C=C/c1cc(C(F)(F)F)ccc1F)C1CCN(CCCCCNC(=O)/C=C/c2ccc(Cl)c(Cl)c2)C1 (stereo not given) | 0.02 | 1.48 | 1.37 |
| COc1cc2c(cc1S(=O)(=O)c1ccc(NC(=O)c3cc4ccccc4s3)cc1)CCN(C)CC2 | -1.48 | 3.2 | 1.94 |
| Cc1cc(O)c(-c2cc(C(=O)Nc3cccnc3)[nH]n2)cc1C | 7.05 | 4.46 | 4.37 |
| Cc1ccc(-n2c(Cc3cccc4ccccc34)nnc2SCCC#N)c(C)c1 | 5.99 | 5.29 | 8.9 |
| COc1cc(C(=O)N2CCN(C(C)C)CC2)ccc1CN(C)CCCN1CCN(c2cccc(Cl)c2Cl)CC1 | 0.76 | 0.33 | 0.31 |
| Cc1ccc(CCOCCCCCNCC(O)c2cc(Cl)c(N)c(Cl)c2)cc1 (stereo not given) | 1.04 | -1.13 | 0.95 |
| COc1cc(Cc2cnc(N)nc2N)cc(OC)c1OCCNC(=O)[C@@H](N)CCC(=O)O | -0.69 | 0 | 0.12 |
| CCN(CC)CCCNc1c2ccccc2nc2ccccc12 | 23.4 | 22.3 | 16.5 |
| CCOC(=O)c1cc2c(CCN3C(=O)c4ccccc4C3=O)cn(C)c2cc1-c1ccncc1 | 93 | 91 | 90.9 |
| CCCOc1cc2c(cc1OCCC)C(C=Cc1ccc(Cl)cc1Cl)=NC(C)C2 (stereo not given) | 94.6 | 96.7 | 94.4 |
| COC(=O)Nc1cc(C(F)(F)F)ccc1N1CCCC(NS(=O)(=O)c2ccc(C(C)(C)C)cc2)C1 (stereo not given) | 10 | 12.2 | 7.77 |
| Clc1ccc(CCNCCCCCCNCCc2ccc3c(c2)OCO3)cc1 | 8.05 | 8.53 | 7.21 |

| SMILES | inhibition [1] [%] | inhibition [2] [%] | inhibition [3] [%] |
| --- | --- | --- | --- |
| CCN(CC)/C(=N/C(=N)Nc1ccc(Cl)c(Cl)c1)NCCCCCCN/C(=N\C(=N)Nc1ccc(Cl)c(Cl)c1)N(CC)CC | 1.15 | -1.65 | -1.49 |
| COc1ccc2nccc(N3CCC(NCCNCc4ccc5c(n4)NC(=O)CO5)C3)c2n1 (stereo not given) | 1.29 | 1.28 | 1.15 |
| Cc1nnsc1C(=O)Nc1cccc(-c2cccc(-c3nc4cc(F)ccc4[nH]3)c2)c1 | 0.66 | 0.05 | -2.12 |
| CCCCCN1CCCC(NS(=O)(=O)c2cccc(C(=O)Nc3cccc(C(F)(F)F)c3)c2)C1 (stereo not given) | -0.69 | -0.64 | -2.02 |
| NC(=O)c1ccccc1OCC(=O)Nc1cccc(-c2ccc(-c3nc4ccccc4[nH]3)cc2)c1 | 8.01 | 6.11 | 2.43 |
| CN1CCC(c2cc3c(cc2Br)CCN3C(=O)Nc2ccc(-c3ccncc3)c(Cl)c2)CC1 | 0.33 | 1.09 | 0.25 |
| CCCN1CCc2c(sc3nc(SCC(=O)Nc4ccc(C)cc4)n(-c4ccc(C)cc4)c(=O)c23)C1 | 6.06 | 3.25 | 3.72 |
| CCCc1ccc(S(=O)(=O)NC2CCN(c3ccnc(Nc4ccc(OC)cc4)n3)C2)cc1 (stereo not given) | 8.11 | 9.89 | 9.64 |
| COc1cc(NC(=O)CCCCCCCN2CCN(C)CC2)c2ncccc2c1 | 5.39 | 3.78 | 1.09 |
| NC(=O)c1cccc(Nc2nccc(Nc3ccc(Oc4cccc5ccccc45)cc3)n2)c1 | 7.84 | 7.66 | 1.31 |
| O=C(/C=C/c1ccc([N+](=O)[O-])cc1)N1CCC(NS(=O)(=O)c2ccc(F)cc2)CC1 | 6 | 3.96 | 7.08 |
| COc1ccc2ccccc2c1C=NNc1ccnc2cc(Cl)ccc12 | 1.99 | 0.95 | 1.17 |
| O=C(/C=C/c1ccc(Cl)c(Cl)c1)NCCCCCCN1CCCN(C(=O)Nc2cccc(Cl)c2)CC1 | -1.03 | 0.08 | -2.92 |
| CCCc1cc(C)ccc1OCCCON1C(N)=NC(N)=NC1(C)C | 31.1 | 45.5 | 25.9 |
| COc1ccc(-c2ccc(CNCc3ccsc3)cc2)cc1S(=O)(=O)NCCN1CCCC1 | -0.99 | 0.23 | -2.28 |
| COc1ccc(NC(=O)Nc2cccc(-c3ccc(-c4nc5cccc(C)c5[nH]4)s3)c2)cc1 | 6.52 | 5.29 | 3.22 |
| CN(C)c1ccc(-c2ccc(C(=O)NC3CCN(Cc4ccc(F)cc4)CC3)s2)cc1 | 5.83 | -1.68 | 3.76 |
